Here are results for 38 molecules from the supplement of paper PMC10503962.

The assay relates to Trichuris muris adult worms. In words: mean motility score (Paragon pixel variance) of adult worms (arbitrary units); higher = more motile worms, i.e. less anthelmintic effect; extreme values may be limits of the assay. The note with it: 100 µM; 24 h. An outline of the steps: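 Single adult Trichuris muris worms, collected from infected NOD SCID mice, were placed in 96-well plates with 100 μL RPMI-1640 plus antibiotics and drug at 100 μM (1% v/v DMSO), then kept at 37°C and 5% CO2 for 24 h. Plates were filmed on an automated phenotyping platform (200 frames, 100 ms apart). Motility score came from Paragon pixel-variance analysis, averaged across replicate wells. Each drug had three worms in three wells, run on three separate occasions, with vehicle and positive controls.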
The molecule `COc1ccc([C@@H]2Sc3ccccc3N(CCN(C)C)C(=O)[C@@H]2OC(C)=O)cc1` [diltiazem] came in with a mean motility score of 2070.
`NC(=O)CC[C@H](N)C(=O)O` [glutamine] gave a mean motility score of 3380.
The figure for `CO[C@@]1(NC(=O)CSCC#N)C(=O)N2C(C(=O)[O-])=C(CSc3nnnn3C)CS[C@@H]21.[Na+]` [cefmetazole sodium] is 2040.
The molecule `C/C(=C\C(=O)OCCCCCCCCC(=O)O)C[C@@H]1OC[C@H](C[C@@H]2O[C@H]2[C@@H](C)[C@H](C)O)[C@@H](O)[C@H]1O` [mupirocin] yielded a mean motility score of 2520.
The figure for `COc1ccccc1O` [guaiacol] is 2150; for `COc1ccc(/C=C/C(=O)Nc2ccccc2C(=O)O)cc1OC` [tranilast] it is 1720; for `CCOC(=O)Nc1ccc2c(c1)N(C(=O)CCN1CCOCC1)c1ccccc1S2.Cl` [moricizine hydrochloride] it is 5.
As to `COc1c(C)c2c(c(O)c1C/C=C(\C)CCC(=O)O)C(=O)OC2` [mycophenolic acid], the mean motility score came to 2100.
The figure for `O=C(O)[C@@H](O)[C@H](O)C(=O)O` [tartaric acid] is 3400.
As to `O=C1O[C@H](CO)[C@@H](O)[C@H](O)[C@H]1O` [gluconolactone], the mean motility score is 2100.
In turn, `FC(F)(F)C(F)(F)C(F)(F)C(F)(F)C(F)(F)C(F)(F)C(F)(F)C(F)(F)Br` [perflubron] gave a mean motility score of 1630.
The figure for `CC(C)C(=O)Nc1ccc([N+](=O)[O-])c(C(F)(F)F)c1` [flutamide] is 113; for `COc1ccc(Cl)cc1C(=O)NCCc1ccc(S(=O)(=O)NC(=O)NC2CCCCC2)cc1` [glyburide] it is 2300.
In the case of `CNCC[C@H](Oc1cccc2ccccc12)c1cccs1.Cl` [duloxetine hydrochloride], the mean motility score was found to be 2.67.
The figure for `CNC(=O)c1ccccc1Sc1ccc2c(/C=C/c3ccccn3)n[nH]c2c1` [axitinib] is 2490; for `CN(C(=O)CN(CCO)CC(=O)N(C)C(C)(C)Cc1ccccc1)C(C)(C)Cc1ccccc1` [oxethazaine] it is 184; for `CN1C(C(=O)Nc2ccccn2)=C(O)c2ccccc2S1(=O)=O` [piroxicam] it is 2510.
The figure for `CC(c1cc2ccccc2s1)N(O)C(N)=O` (stereo not drawn) [zileuton] is 3310.
In the case of `Cc1cc(CC(=O)[O-])n(C)c1C(=O)c1ccc(Cl)cc1.[Na+]` [zomepirac sodium] it was 2840; in that of `CCOC(=O)C1=C(COCCN)NC(C)=C(C(=O)OC)C1c1ccccc1Cl` (stereo not drawn) [amlodipine], 8.67; in that of `Cc1c(C)c2c(c(C)c1O)CC[C@@](C)(CCC[C@H](C)CCC[C@H](C)CCCC(C)C)O2` [vitamin E], 2950.
Regarding `CCN(CC)CCNC(=O)c1c(C)[nH]c(/C=C2\C(=O)Nc3ccc(F)cc32)c1C` [sunitinib], the mean motility score is 531.
For `CCOC(=O)[C@H](CCc1ccccc1)N[C@@H](C)C(=O)N1Cc2cc(OC)c(OC)cc2C[C@H]1C(=O)O.Cl` [moexipril hydrochloride], the mean motility score came out at 3680.
The figure for `CN(C)C(=O)C(CCN1CCC(O)(c2ccc(Cl)cc2)CC1)(c1ccccc1)c1ccccc1` [loperamide] is 0; for `CCN[C@H]1C[C@H](C)S(=O)(=O)c2sc(S(N)(=O)=O)cc21` [dorzolamide] it is 2540.
For `Cc1ccc(-c2ncc(Cl)cc2-c2ccc(S(C)(=O)=O)cc2)cn1` [etoricoxib], the mean motility score was 3660.
In the case of `CC(=O)Oc1ccc(C(c2ccc(OC(C)=O)cc2)c2ccccn2)cc1` [bisacodyl] it was 2870; in that of `CCOC(=O)[C@H](CCc1ccccc1)N[C@@H](C)C(=O)N1[C@H](C(=O)O)C[C@@H]2CCC[C@@H]21` [ramipril], 3060; in that of `CCc1c2c(nc3ccc(OC(=O)N4CCC(N5CCCCC5)CC4)cc13)-c1cc3c(c(=O)n1C2)COC(=O)[C@]3(O)CC` [irinotecan], 2280.
In the case of `CN(CCOc1ccc(CC2SC(=O)NC2=O)cc1)c1ccccn1` (stereo not drawn) [rosiglitazone] it was 603.
Consider `NC(N)=O` [urea], for which the mean motility score is 4760.
The figure for `CC(C)(C)c1ccc(C(O)CCCN2CCC(C(O)(c3ccccc3)c3ccccc3)CC2)cc1` (stereo not drawn) [terfenadine] is 1.
The figure for `COc1cc2nccc(Oc3ccc(NC(=O)NC4CC4)c(Cl)c3)c2cc1C(N)=O` [lenvatinib] is 2500; for `Cc1cn(-c2cc(NC(=O)c3ccc(C)c(Nc4nccc(-c5cccnc5)n4)c3)cc(C(F)(F)F)c2)cn1` [nilotinib] it is 2370; for `CC(=O)c1c(C)c2cnc(Nc3ccc(N4CCNCC4)cn3)nc2n(C2CCCC2)c1=O` [palbociclib] it is 1970.
As for `CC(C)NCC(O)c1ccc(NS(C)(=O)=O)cc1.Cl` (stereo not drawn) [sotalol hydrochloride], the mean motility score is 2900.
In the case of `O=C1CCc2ccc(OCCCCN3CCN(c4cccc(Cl)c4Cl)CC3)cc2N1` [aripiprazole] it was 3030; in that of `COc1ccc(CCN(C)CCCC(C#N)(c2ccc(OC)c(OC)c2)C(C)C)cc1OC` (stereo not drawn) [verapamil], 3440.
